# PLK1 PBD inh: blocks phosphopeptide binding to human PLK1 polo-box domain; P53350; Potency, µM, for inactives: max response, negative = inhibition, actives largely listed as inhibitors; Plk1 PBD binding of FITC phosphopeptide, fluorescence polarization; 2.8% of 360,000 active; further: series mostly up to about 57 µM; on the % scale 0 is the no-effect control and ±100 the full control effect; nearly all actives have a fitted effect of over 65% in size
# HP1b binding inh: blocks HP1-beta chromodomain binding to methylated histone tails; P83916; AlphaScreen HP1-beta / biotin-H3K9me3 peptide binding; Potency, µM (series often up to 114 µM), inactives show at the top dose activity change, negative = inhibition, hits mostly inhibitors; 0.56% of 390,000 active; AID 540317; further: nearly all actives have a fitted effect of over 70% in size
#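 Compound inhibition of the preformed complex between 50 nM HP1-beta and 50 nM biotinylated H3K9me3 peptide was read by AlphaScreen. Buffer was PBS pH 7.4 with 0.01% Tween-20. Incubations ran 30 min at room temperature, with 10 ug/mL donor/acceptor beads.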
# JMJD2A Tudor: JMJD2A Tudor domain (human) inhibition; O75164; AlphaScreen JMJD2A-Tudor / H3K4me3 peptide binding; Potency, µM (titrated, usually from 114 µM), inactives show top-dose activity change, negative = inhibition, most hits filed as inhibitors; 4.4% of 390,000 active; further: on the % scale 0 is the no-effect control and ±100 the full control effect; nearly all actives have a fitted effect of over 50% in size
# ALOX12 inh: blocks human arachidonate 12S-lipoxygenase | Potency, µM (series often up to 108 µM), without a hit: top-dose activity change, negative = inhibition, most hits filed as inhibitors | purified 12hLO, xylenol orange hydroperoxide absorbance | P18054 | 1.1% of 580,000 active; further: on the % scale 0 is the no-effect control and ±100 the full control effect
# Target sequence (P18054 whole entry, looked up): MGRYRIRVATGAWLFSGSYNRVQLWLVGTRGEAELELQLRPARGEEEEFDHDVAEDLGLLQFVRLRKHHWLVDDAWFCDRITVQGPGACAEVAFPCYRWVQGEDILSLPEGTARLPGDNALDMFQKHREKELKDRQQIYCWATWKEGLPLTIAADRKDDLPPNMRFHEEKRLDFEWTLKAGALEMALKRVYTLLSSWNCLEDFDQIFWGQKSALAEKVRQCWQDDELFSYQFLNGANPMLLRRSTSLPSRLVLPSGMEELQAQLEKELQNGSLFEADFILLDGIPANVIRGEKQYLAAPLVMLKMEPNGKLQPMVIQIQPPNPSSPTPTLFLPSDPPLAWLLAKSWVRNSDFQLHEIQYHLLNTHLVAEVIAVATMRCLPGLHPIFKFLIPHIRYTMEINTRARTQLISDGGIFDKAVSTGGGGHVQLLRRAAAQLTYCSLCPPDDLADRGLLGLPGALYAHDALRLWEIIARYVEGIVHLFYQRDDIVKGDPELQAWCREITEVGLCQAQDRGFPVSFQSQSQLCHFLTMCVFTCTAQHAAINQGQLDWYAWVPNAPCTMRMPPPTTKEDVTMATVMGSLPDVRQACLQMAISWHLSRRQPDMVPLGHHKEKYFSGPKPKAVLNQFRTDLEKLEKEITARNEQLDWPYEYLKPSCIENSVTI
#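 Hydroperoxide product was detected by ferrous iron/xylenol orange as the 573 to 405 nm absorbance ratio. Arachidonic acid at 40 uM (final) was turned over for 30 min at room temperature by 150 nM human 12hLO, pH 7.0 Hepes buffer, after 15 min compound preincubation.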
# BAZ2B block: inhibitors of human BAZ2B bromodomain. Q9UIF8. AlphaScreen BAZ2B-H3K14Ac peptide displacement. Potency, µM (top dose mostly 114 µM), for inactives: at the top dose activity change, negative = inhibition, usual class: inhibitors. 4.4% of 360,000 active. AID 504333; further: on the % scale 0 is the no-effect control and ±100 the full control effect; nearly all actives have a fitted effect of over 60% in size
#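 Multi-concentration screen (max 110 uM) measuring displacement of acetylated histone H3 peptide from BAZ2B by AlphaScreen, using 50 nM protein, 50 nM peptide and 10 ug/mL streptavidin donor plus Ni-chelate acceptor beads.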
# G9a inh: inhibitors of human histone lysine methyltransferase G9a. AID 504332. Potency, µM (doses to about 102 µM), for inactives: at the highest dose activity, negative = inhibition, actives largely listed as inhibitors. 8.8% of 350,000 active. Q96KQ7. G9a H3K9 monomethylation, AlphaScreen, 2 h; further: on the % scale 0 is the no-effect control and ±100 the full control effect; nearly all actives have a fitted effect of over 75% in size
#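 Using a bead-based AlphaScreen, monomethylated H3K9 product from 2 h room-temperature reactions (G9a 20 nM, peptide 500 nM, SAM 20 uM) was detected with 0.5 ug/mL rabbit anti-H3K9me1 antibody.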
# * = called active by the depositor; i = inactive; u = inconclusive; x = no result shown; [ ] = another dose, or the depositor's remark. Most compounds without a hit are left out; they make up all but 9% or so of the library. The call rests on the fitted dose curve; in most records, active means well fitted curve in the direction sought with a large enough effect; inconclusive means small, poorly fitted or top-dose-only effect, or another doubt; inactive means no such curve, though single readings can be large; an effect the other way counts as inactive or inconclusive. Potency means the concentration at half of the fitted maximal effect.
SMILES,PLK1 PBD inh,HP1b binding inh,JMJD2A Tudor,ALOX12 inh,BAZ2B block,G9a inh
O=C(O)CSc1nnc(-c2ccc(S(=O)(=O)N3CCCC3)cc2)n1Cc1ccco1,-9%,23%,-35%,u,-5%,56µM*
Cc1c(Cc2ccc3c(c2)OCO3)sc(NC(=O)c2ccccc2)c1C(N)=O,u,11%,-14%,u,0%,32µM*
O=C(Cn1nc(CNc2ccc(Cl)cc2)[n+]2c1CCCCC2)c1ccccc1,-6%,26%,-9%,u,-10%,-9%[59 µM]
CN1CCN(c2ccc(NC(=O)c3ccc(-c4ccc(Cl)cc4)o3)cc2)CC1,-3%,-18%,u,0%,8.9µM*,x
CCS(=O)(=O)c1ccc2c(c1)N(S(=O)(=O)c1ccc(C)cc1)CC(C(=O)O)O2 (configuration not stated),-11%,52%,-7%,u,89µM*,u
O=C(Nc1ccc(S(=O)(=O)Nc2nccs2)cc1)c1cc(-c2ccccc2Cl)nc2ccccc12,30µM*,u,u,409%,u,x
S=C(NCCCc1cnc[nH]1)NCCN(Cc1ccc(Cl)c(Cl)c1)c1ccc(Br)cn1,x,x,56µM*,x,x,x
CCc1ccc(/C=C2\SC(=S)N(CCCC(=O)Nc3ccccc3C(=O)O)C2=O)cc1,21µM*,2%,u,u,u,32µM*
CC(=O)Nc1cccc(Nc2nc(-c3ccccc3)nc3ccccc23)c1,5%,34%,0%,-17%,1%,8%
COc1cc(OC)c(OC)cc1CN1CCC(O)CC1,5%,u,18µM*,u,u,u
O=C(CCNC(=O)c1ccc(Br)cc1)OCc1ccccc1Cl,-8%,88%,37%,u,31%,13%[0.501 µM]
O=C(CSc1ccc(Cl)cc1)c1ccco1,9.5µM*,u,79µM*,x,x,u
CCN(C[C@H]1N[C@@](Cc2ccccc2)(C(=O)OC)[C@H]2C(=O)N(Cc3ccccc3)C(=O)[C@@H]12)S(=O)(=O)c1ccc(OC)cc1,-10%,57%,-13%,-4%,x,x
C=CCSc1nnc(NC(=O)Cn2cnc3c2c(=O)n(C)c(=O)n3C)s1,0%,25%,-2%,0%,-13%,5%
CCc1ccc(NC(=O)Cc2ccc(-n3cccc3)cc2)cc1,-1%,22%,-13%[57.1 µM],-1%,0%,-13%
Cc1cc(Cl)c(OCCn2ccnc2)c(Br)c1,2%,u,18µM*,u,u,x
CC(=O)c1c(C(C)=O)c(C)n(-c2ccc(O)cc2)c1C,-13%,6%,-29%,-14%,-39%,-1%[59 µM]
CCOC(=O)C(C(=O)Nc1ccccn1)C1CCCCC1 (configuration not stated),-9%,21%,89µM*,u,1%,50µM*
O=C(Cc1noc(C(=O)NCc2ccccc2)n1)Nc1cccc2ncccc12,x,x,x,8%,x,x
Cc1ccc(NC(=O)Cn2ccn3nc4c(c3c2=O)CC(C)CC4)cc1C (configuration not stated),x,x,x,38%,x,x
O=C(Cc1ccc(-c2csc(Nc3ccc(F)cc3)n2)s1)N1CCOCC1,x,x,x,32µM*,x,x
Nc1c(N=O)c(=O)[nH]c(=O)n1-c1ccccc1,5%,-17%,50µM*,11%,x,x
CCOc1ccc(NC2=C(OC)C(=O)c3ccccc3C2=O)cc1,4%,25µM*,8.9µM*,3%,10µM*,8.9µM*
Cc1ccc(C(=O)NC(N(C)C)C(Cl)(Cl)Cl)cc1 (configuration not stated),-18%,28%,-10%,-1%,2%,-21%
CCOC(=O)C1C(=O)C=C(c2ccc([N+](=O)[O-])cc2)CC1c1ccccc1 (configuration not stated),-13%,u,-34%[57.1 µM],-9%,u,u

# Bioassay records (PubChem)
